Where “and” joins values, the source holds several entries; their conditions need not be identical. Identical values can stand only once. Records with an inconclusive call do not appear. Where a structure was tested more than once in an assay, its records may differ in their call. Calls of active or inactive are those of the source. How the source made its calls, unless noted: active means hit-call score of the fitted dose curve at least 0.9, where 1 is the maximum; inactive means score below 0.9.
Experiments:
[1] = read-out: Intercellular Adhesion Molecule 1 (ICAM1), ICAM1 (gene 3383); test: BSK_hDFCGF_ICAM1: BioMAP Diversity Plus: hDFCGF Assay for Intercellular Adhesion Molecule 1 (ICAM1) Biomarker Activity (AID 2284287); conditions: primary human foreskin fibroblasts
Summary of the method: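 Primary human foreskin fibroblasts (hDFCGF system) dosed with chemical; ICAM-1 quantified by ELISA at 24 h relative to DMSO. Parallel SRB total-protein staining to assess overt cytotoxicity.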

CD40, CD40 (gene 958) = test: BSK_IMphg_CD40: BioMAP Diversity Plus: IMphg Assay for CD40 Biomarker Activity (AID 2284288); conditions: primary human endothelial cells with macrophages
Summary of the method: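 Venular endothelial cells co-cultured with macrophages (human primary), CD40 measured by ELISA 24 h after dosing. Positive-direction fit vs DMSO baseline; cytotoxicity tracked by SRB total-protein staining in parallel cultures.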

[2] = read-out: TIMP metallopeptidase inhibitor 2 (TIMP2), TIMP2 (gene 7077); test: BSK_hDFCGF_TIMP2: BioMAP Diversity Plus: hDFCGF Assay for TIMP metallopeptidase inhibitor 2 (TIMP2) Biomarker Activity (AID 2284289); conditions: primary human foreskin fibroblasts
Summary of the method: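 Primary human foreskin fibroblasts in the hDFCGF system, dosed for 24 h; TIMP-2 level measured by ELISA, fitted in the positive direction against DMSO; cytotoxicity checked in parallel by sulforhodamine B total protein staining.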

[3] = read-out: Interleukin-1 alpha (IL1a), IL1A (gene 3552); test: BSK_IMphg_IL1a: BioMAP Diversity Plus: IMphg Assay for Interleukin-1 alpha (IL1a) Biomarker Activity (AID 2284290); conditions: primary human endothelial cells with macrophages
Summary of the method: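 Human venular endothelial cells co-cultured with macrophages, IMphg system. IL-1α is measured by ELISA 24 h after dosing and fitted in the positive direction against DMSO. Cytotoxicity is assessed by SRB staining of parallel cultures.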

[4] = read-out: E-selectin (Homo sapiens) (UniProt P16581); test: BSK_IMphg_ESelectin: BioMAP Diversity Plus: IMphg Assay for Eselectin Biomarker Activity (AID 2284291); conditions: primary human endothelial cells with macrophages
Summary of the method: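 Human venular endothelial cell–macrophage co-culture, E-selectin measured by ELISA 24 h after chemical dosing. Signal fitted in the positive direction against DMSO as negative control and baseline.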

[5] = BSK_IMphg_SRB: Viability Assessment in the BioMAP Diversity Plus: IMphg Assay (AID 2284292); conditions: primary human endothelial cells with macrophages;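 further: measured one day after compound addition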
Summary of the method: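 Human venular endothelial cells with macrophages, 24 h after chemical dosing; total protein by 0.1% SRB staining after 10% TCA fixation, read at 560 nm. Positive-direction fitting versus DMSO baseline.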

[6] = read-out: Macrophage colony-stimulating factor (MCSF), CSF1 (gene 1435); test: BSK_IMphg_MCSF: BioMAP Diversity Plus: IMphg Assay for Macrophage colony-stimulating factor (MCSF) Biomarker Activity (AID 2284293); conditions: primary human endothelial cells with macrophages
Summary of the method: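 Co-culture of human venular endothelial cells and macrophages, 24 hours of chemical exposure. M-CSF quantified by ELISA, with parallel SRB total-protein staining for cytotoxicity; activity fitted relative to DMSO.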

[7] = read-out: Interleukin-10 (IL10), IL10 (gene 3586); test: BSK_IMphg_IL10: BioMAP Diversity Plus: IMphg Assay for Interleukin-10 (IL10) Biomarker Activity (AID 2284294); conditions: primary human endothelial cells with macrophages
Summary of the method: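 Human venular endothelial cells cocultured with macrophages, dosed 24 h; IL-10 measured by ELISA, activity relative to DMSO. Cytotoxicity assessed in parallel cultures by sulforhodamine B total-protein staining.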

[8] = BSK_IMphg_SRB.Mphg: Macrophage Viability Assessment in the BioMAP Diversity Plus: IMphg Assay (AID 2284295); conditions: primary human endothelial cells with macrophages
Summary of the method: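 Venular endothelial cells co-cultured with macrophages, read 24 h after dosing. Total protein measured by 0.1% SRB staining after 10% TCA fixation, absorbance at 560 nm. Fitted in positive direction against DMSO baseline.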

[9] = read-out: Thrombomodulin, THBD (gene 7056); test: BSK_LPS_Thrombomodulin: BioMAP Diversity Plus: LPS Assay for Thrombomodulin Biomarker Activity (AID 2284296); conditions: outcome: primary human HUVEC with PBMC unless noted
Summary of the method: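 Human umbilical vein endothelial cells co-cultured with PBMC and stimulated with LPS; cell-surface thrombomodulin measured by ELISA 24 hours after compound. Gain or loss versus DMSO; cytotoxicity checked by SRB staining in parallel cultures.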

CD69, CD69 (gene 969) = test: BSK_LPS_CD69: BioMAP Diversity Plus: LPS Assay for CD69 Biomarker Activity (AID 2284303); conditions: primary human HUVEC with PBMC
Summary of the method: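 Human umbilical vein endothelial cells co-cultured with PBMC under LPS stimulation, chemical exposure 24 h; cell-surface CD69 measured by ELISA and fitted in the positive direction versus DMSO.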

[10] = IUF_NPC2c_oligodendrocyte_migration_120hr: Leibniz Research Institute for Environmental Medicine (IUF) 120-hour Neural Progenitor Cell Migration Assay for Oligodendrocyte Migration (NPC2c) (AID 2284297);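 further: O4-positive oligodendrocyte migration distance divided by radial glia migration distance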
Summary of the method: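 Human fetal neural progenitor spheres (0.3 mm) are plated on poly-D-lysine/laminin in N2 differentiation medium and exposed for 120 h, with half-medium renewal at day 3. Oligodendrocyte (O4+) migration distance comes from ICC imaging, normalised to radial glia migration.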

[11] = IUF_NPC2a_radial_glia_migration_120hr: Leibniz Research Institute for Environmental Medicine (IUF) 120-hour Neural Progenitor Cell Migration Assay for Radial Glia Migration (NPC2a) (AID 2284298)
Summary of the method: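 Human fetal-cortex neural progenitor spheres (0.3 mm) plated on poly-D-lysine/laminin in N2 differentiation medium, exposed 120 h at 37C with half-medium renewal at day 3. Radial glia migration distance (um) measured from Hoechst-stained nuclei images; DMSO baseline.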

[12] = IUF_NPC2a_radial_glia_migration_72hr: Leibniz Research Institute for Environmental Medicine (IUF) 72-hour Neural Progenitor Cell Migration Assay for Radial Glia Migration (NPC2a) (AID 2284299)
Summary of the method: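 Migration out of plated human neural progenitor spheres is scored at 72 h as the distance in um from the sphere core edge to the edge of the migration area. Values are the mean of four manual measurements per well, normalised to DMSO.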

[13] = IUF_NPC2b_neuronal_migration_120hr: Leibniz Research Institute for Environmental Medicine (IUF) 120-hour Neural Progenitor Cell Migration Assay for Neuron Migration (NPC2b) (AID 2284300)
Summary of the method: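 0.3 mm hNPC spheres on poly-D-lysine/laminin in N2 differentiation medium exposed 120 h, half-medium refresh day 3; 7 concentrations, DMSO max 0.1%. Neuron (TUBB3) distance from sphere core by ICC imaging, normalised to radial glia migration.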

[14] = IUF_NPC3_neuronal_differentiation_120hr: Leibniz Research Institute for Environmental Medicine (IUF) 120-hour Neuronal Differentiation Assay (NPC3) (AID 2284301)
Summary of the method: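 Single 0.3 mm neurospheres from human fetal cortex were plated in differentiation medium containing test compound. Medium was half-replaced on day 3. After 120 h cells were fixed, immunostained and imaged, and neuronal fraction was scored against DMSO control.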

[15] = IUF_NPC4_neurite_length_120hr: Leibniz Research Institute for Environmental Medicine (IUF) 120-hour Neuronal Morphology Assay for Neurite Length (NPC4) (AID 2284302)
Summary of the method: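 Read-out is mean neurite length in µm of TUBB3-positive neurons, skeletonized from high-content fluorescence images after 120 h. Single 0.3 mm primary human neural progenitor spheres differentiated on poly-D-lysine/laminin under continuous compound exposure; DMSO was baseline.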

[16] = IUF_NPC5_oligodendrocyte_differentiation_120hr: Leibniz Research Institute for Environmental Medicine (IUF) 120-hour Oligodendrocyte Differentiation Assay (NPC5) (AID 2284304; active means hit-call score of the fitted dose curve at least 0.9, where 1 is the maximum;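 further: primary human fetal neural progenitor spheres plated to migrate and differentiate; share of O4-positive cells among Hoechst nuclei found by CNN image analysis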)
Summary of the method: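 Human fetal neural progenitor spheres (0.3 mm) plated on poly-D-lysine/laminin in N2 differentiation medium and exposed for 120 h at 7 concentrations, with half-medium renewal at day 3. O4-positive cells identified by CNN, expressed as percent of Hoechst nuclei.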

[17] = IUF_NPC4_neurite_area_120hr: Leibniz Research Institute for Environmental Medicine (IUF) 120-hour Neuronal Morphology Assay for Neurite Area (NPC4) (AID 2284305; active means hit-call score of the fitted dose curve at least 0.9, where 1 is the maximum)
Summary of the method: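 Neurite area is read out as the mean pixel area, excluding nuclei, of skeletonized TUBB3-positive neurons imaged after 120 h. Primary human neural progenitor spheres differentiated on poly-D-lysine/laminin with compound present from day 0. Activity was referenced to DMSO controls.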

[18] = IUF_NPC2-5_cytotoxicity_72hr: Cytotoxicity Assessment at 72 hours in the Leibniz Research Institute for Environmental Medicine (IUF) Neural Progenitor Cell Migration and Differentiation Assay for Cytotoxicity (NPC2-5) (AID 2284306; active means hit-call score of the fitted dose curve at least 0.9, where 1 is the maximum;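 further: LDH release into supernatant measured by resorufin fluorescence marking membrane damage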)
Summary of the method: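 Membrane integrity loss was scored from fluorescence (RFU) of resorufin generated by LDH in culture supernatant, 72 h after dosing. Differentiating human progenitor spheres received seven serial compound concentrations alongside a solvent control.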

Measured: AC50

Chain of E-selectin (Homo sapiens) (P16581 whole entry, looked up): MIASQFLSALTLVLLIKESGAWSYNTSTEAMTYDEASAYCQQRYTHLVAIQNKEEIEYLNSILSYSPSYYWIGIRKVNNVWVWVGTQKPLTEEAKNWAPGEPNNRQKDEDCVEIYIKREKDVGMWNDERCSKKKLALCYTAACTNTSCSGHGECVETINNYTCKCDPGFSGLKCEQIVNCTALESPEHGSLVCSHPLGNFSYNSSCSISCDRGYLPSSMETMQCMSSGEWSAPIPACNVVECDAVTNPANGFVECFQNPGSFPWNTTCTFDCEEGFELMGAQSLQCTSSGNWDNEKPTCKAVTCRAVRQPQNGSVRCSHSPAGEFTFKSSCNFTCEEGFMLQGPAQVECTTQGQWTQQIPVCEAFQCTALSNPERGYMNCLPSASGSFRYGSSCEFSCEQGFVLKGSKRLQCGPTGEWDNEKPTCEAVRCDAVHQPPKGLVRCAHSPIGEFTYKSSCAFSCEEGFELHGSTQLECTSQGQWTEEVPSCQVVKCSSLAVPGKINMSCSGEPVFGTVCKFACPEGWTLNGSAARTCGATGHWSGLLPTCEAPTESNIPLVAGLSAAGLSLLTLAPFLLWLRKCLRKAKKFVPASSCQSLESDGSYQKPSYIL

O=C(O)CCC(F)(C(F)(F)F)C(F)(F)F
inactive: [1] | CD40, CD40 (gene 958) | [2] | [3] | [4] | [5] | [6] | [7] | [8] | [9] | CD69, CD69 (gene 969)

O=C(O)C(F)(F)C(F)(F)C(F)(F)C(F)(F)C(F)(F)C(F)(F)C(F)(F)C(F)(F)C(F)(F)C(F)(F)F
inactive: CD40, CD40 (gene 958) | [3] | [4] | [5] | [6] | [7] | [8] | [9] | CD69, CD69 (gene 969)
active: [1] 5.12 µM and 5.47 µM | [2] 6.09 µM and 5.21 µM | CD69, CD69 (gene 969) 3330 nM

COC(=O)Cc1ccccc1
active: [9] 2180 nM
inactive: [1] | [2] | [9] inactive [setting not given] | CD69, CD69 (gene 969)

CCOP(=S)(OCC)Oc1nc(Cl)c(Cl)cc1Cl
inactive: [10] | [11] | [12] | [13] | [14] | [15] | [16] | [17] | [18]

O=C(O)C(F)(F)C(F)(F)C(F)(F)C(F)(F)C(F)(F)C(F)(F)F
inactive: [1] | CD40, CD40 (gene 958) | [2] | [3] | [4] | [5] | [6] | [7] | [8] | [9] | CD69, CD69 (gene 969)

COP(=O)(OC)O/C(=C\Cl)c1cc(Cl)c(Cl)cc1Cl
inactive: [18]
active: [10] 603 nM | [11] 638 nM | [12] 1030 nM | [13] 785 nM | [14] 988 nM | [15] 466 nM | [17] 675 nM

CC(=O)OC(c1ccccc1)C(Cl)(Cl)Cl (stereo not given)
inactive: [1] | [2] | [9] | CD69, CD69 (gene 969)
